According to publication PMC5540273 (PLoS ONE, 2017):

What follows are molecules tested on T1, RSK1(Kin.Dom.2-C-terminal). Details: concentration: 1 μM, replicates: in singlicate; n = 1.
T1 construct: gene RPS6KA1
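Further: KINOMEscan kinase panel screen.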

Structure (SMILES) | %Inh [%]
Cc1cccc(Nc2nc(N[C@H]3CCNC3)ncc2C(N)=O)c1.Cl [GSK2197149] | 31
O=C(Nc1ccccc1F)NC1CCN(c2ccnc(Nc3ccc(F)cc3)n2)CC1 [GSK1379800] | 0
CN(C)S(=O)(=O)c1cc(-c2ccc3nccc(-c4cccc(S(N)(=O)=O)c4)c3c2)cnc1N [GSK1669921] | 10
COc1ccc(CNC(=O)NC2CCN(c3ccnc(Nc4ccc(F)cc4)n3)CC2)cc1 [GSK1379788] | 0
Cl.Cl.NCC(C(=O)Nc1cc(Br)c(-c2ccnc3[nH]ccc23)s1)c1ccccc1 (stereo not shown) [GSK1269851] | 0
COC(=O)Nc1nc2ccc(Oc3ccc(NC(=O)Nc4cc(C(F)(F)F)ccc4F)cc3)cc2n1C.Cl [GW692089] | 0
Nc1ncc(-c2cccnc2)c2scc(-c3ccc4c(c3)CCN4C(=O)Cc3ccccc3)c12 [GSK683281] | 1
Cc1ccc(C(=O)Nc2ccc(Nc3ccnc4cc(-c5nccs5)ccc34)cc2O)cc1.Cl [GW494702] | 0
Cn1cc(-c2[nH]c3cc(NC(=O)[C@H](N)C4CCCCC4)cc4c3c2C=NNC4=O)cn1 | 72
CCc1ccc(-c2ccc3c(c2)-c2c(cnn2C)S(=O)(=O)N3C)cc1 | 0
Nc1ncc(-c2ccc3nccc(-c4ccncc4)c3c2)cc1S(=O)(=O)N1CCOCC1 [GSK1627798] | 0
O=C(Nc1n[nH]c2nc(-c3ccc(O)cc3)ccc12)C1CC1 [SB-710363] | 64
O=C(O)C(F)(F)F.O=C(O)C(F)(F)F.O=c1[nH]ccc2nc(N[C@@H]3CCCNC3)nc(Nc3ccc(S(=O)(=O)N4CCOCC4)cc3)c12 [GSK2177277] | 75
COc1cccc(NC(=O)NC2CCN(c3ccnc(Nc4cc(OC)c(OC)c(OC)c4)n3)C2)c1 (stereo not shown) [GSK1379763] | 4
CCS(=O)(=O)c1ccc(OC)c(Nc2nccc(-c3c(-c4cccc(NC(=O)c5c(F)cccc5F)c4)nn4ncccc34)n2)c1 [GSK326180] | 0
COC(=O)Nc1nc2cc(Oc3ccc(NC(=O)Nc4cc(C(F)(F)F)ccc4F)cn3)ccc2[nH]1.Cl.Cl [GW681170] | 50
COc1cc(Nc2nccc(N3CCC(NC(=O)Nc4cccc(C(C)=O)c4)C3)n2)cc(OC)c1OC (stereo not shown) [GSK1379753] | 5
COc1cc(Nc2nccc(-c3c(-c4cccc(NC(=O)c5c(F)cccc5F)c4)nn4ccccc34)n2)cc(OC)c1OC [GSK323521] | 14
Cl.Cl.NCC(NC(=O)c1cc(-c2ccccc2)c(-c2ccnc3[nH]ccc23)s1)c1ccccc1 (stereo not shown) [GSK1321561] | 62

Structure (SMILES) | %Inh [%]
Cl.c1ccc(-c2ccc3c(Nc4ccc5[nH]ncc5c4)ccnc3c2)nc1 [GW440137] | 6
CCn1c(-c2nonc2N)nc2c(C#CC(C)(C)O)ncc(OCCCCN)c21.O=C(O)C(F)(F)F.O=C(O)C(F)(F)F [GSK507274] | 0
CN1CCN(CCCNc2nccc(-c3c(-c4ccc(F)cc4)nn4cc(C(F)(F)F)ccc34)n2)CC1 [GW621581] | 44
Cl.Cl.NCC(NCc1ccc(-c2ccnc3[nH]ccc23)s1)c1ccccc1 (stereo not shown) [GSK1321565] | 0
COc1cc(Nc2ncc3c(C)nc(-c4cc5ccccc5[nH]4)n3n2)cc(OC)c1OC [GW869516] | 0
Nc1ncnc2c1nc(-c1ccccc1)n2-c1ccccc1 [SKF-97293] | 0
O=C(Nc1cccc(-c2nn3ccccc3c2-c2ccnc(Nc3cccc(C(F)(F)F)c3)n2)c1)c1c(F)cccc1F [GSK292658] | 0
CCCCc1nn2ncccc2c1-c1ccnc(Nc2ccc(N3CCN(C)CC3)cc2)n1 [GW684941] | 31
Fc1ccc(-c2ncn(C3CCNCC3)c2-c2ccnc(Oc3ccc(-c4ccccc4)cc3)n2)cc1 [SB-245391] | 0
FC(F)(F)c1ccc(/C=C/c2cncnc2Nc2ccc3[nH]c(Cc4ccccc4)nc3c2)cc1 [GW709199] | 0
CC(=O)N1CCN(c2ccc(Nc3nccc(-c4sc(C(C)C)nc4-c4cccc(NS(=O)(=O)c5cccc(Cl)c5)c4)n3)cn2)CC1 [GSK1660437] | 0
CC(=O)Nc1nc2cnc(Nc3cc(NC(=O)c4cccc(C5(C#N)CC5)c4Cl)ccc3C)nc2s1 | 25
NCCCC(NC(=O)c1cc(Br)c(-c2ccnc3[nH]ccc23)s1)c1ccccc1.O=C(O)C(F)(F)F.O=C(O)C(F)(F)F (stereo not shown) [GSK1287544] | 0
CN(C)Cc1ccc(-c2ccc3c(Nc4ccc(Oc5ccccn5)cc4)ccnc3c2)o1 [GW567148] | 0
Cn1cc(-c2ccc3c(c2)CCN3C(=O)Cc2cccc(Cl)c2)c2c(N)ncnc21 [GSK2606590] | 0
O=c1[nH]cc(-c2ccc(N3CCOCC3)cc2)c2sc(-c3cn[nH]c3)cc12 [GSK2276055] | 24
CN1CCN(Cc2cccc(-c3ccc4c(Nc5ccc(Oc6ccccc6)cc5)ccnc4c3)c2)CC1 [GW578342] | 99.1
COc1cccc(-c2ccc3c(NC(=O)C4CC4)n[nH]c3n2)c1 [SB-710903] | 0
